Results filed as inconclusive are left out. Active and inactive are the calls of the source. Calls come from the whole dose curve; as a rule, active = well fitted inhibition curve with a large enough effect; inconclusive = small, poorly fitted or top-dose-only effect; inactive = flat fitted curve, though single readings scatter.
Test: CHOP2 Reporter Counterscreen Assay for Inhibitors of Ubiquitin-specific Protease USP2a;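 note: activated enterokinase alone at 50 pM in a cell-free format rather than USP2a or CHOP2; nearly all actives have a fitted effect of over 55% in size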
Conditions: purified enterokinase, fluorogenic substrate, 485/531 nm; series mostly up to 38.3 µM; activity change, negative = inhibition: at the top concentration
How it was run: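 Fluorescence (485/531 nm) read 10 min after adding 25nM reporter substrate to 50 pM activated EK preincubated 30 min RT with compound; Tris pH 8.0/CaCl2/CHAPS buffer. Data normalized to buffer-alone inhibition; concentration-response curves fitted.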
% is set by controls: 0 for no effect and ±100 for the full control effect; potency is the fitted concentration of half-maximal effect.

Question: With `O=C(CSc1nnnn1-c1ccc(F)cc1)c1ccc(O)c(O)c1` as the molecule, how does the Potency read?
Answer: 12.6 µM (active)

Question: With `CCC(=O)c1ccc(OCC(=O)NC2CCN(Cc3ccccc3)CC2)cc1` as the molecule, how does the “activity change, negative = inhibition” value read?
Answer: -0.493% (inactive)

Question: With `NS(=O)(=O)c1cc(C(=O)NC2CCSc3ccccc32)ccc1Cl` (stereo not given) as the molecule, how does the Potency read?
Answer: 10 µM (active)

Question: With `CCn1c(COc2ccc(C)cc2)nnc1SCC(=O)Nc1ccc2c(c1)OCCO2` as the molecule, how does the “activity change, negative = inhibition” value read?
Answer: 0.498% (inactive)

Question: For `NC1=NC2(CCC(c3ccccc3)CC2)n2c(nc3ccccc32)N1` (stereo not given), which “activity change, negative = inhibition” value is on record?
Answer: -0.14% (inactive)

Question: For `COc1ccccc1-n1c(SCC(=O)Nc2ccc(C)cc2)nc(O)cc1=O`, which “activity change, negative = inhibition” value is on record?
Answer: -9.74% (inactive)

Question: For `CC(OC(=O)c1nsc(Cl)c1Cl)C(=O)NCc1ccco1` (stereo not given), which “activity change, negative = inhibition” value is on record?
Answer: -2.69% (inactive)

Question: For `COc1ccc(C(=O)Nc2ccc(N3CCCC3)cc2)cc1OC`, which “activity change, negative = inhibition” value is on record?
Answer: 0.701% (inactive)

Question: For `FC(F)(F)c1cnc2c(c1)Nc1ccccc1S2`, which “activity change, negative = inhibition” value is on record?
Answer: 7.72% (inactive)

Question: With `N=C1C(c2nc3ccccc3c(=O)[nH]2)=C(O)CN1CCc1ccccc1` as the molecule, how does the “activity change, negative = inhibition” value read?
Answer: 0.564% (inactive)

Question: With `O=C(NCCCN1CCCC1=O)c1cccc(N2CCCC2=O)c1` as the molecule, how does the “activity change, negative = inhibition” value read?
Answer: 2.06% (inactive)

Question: Which “activity change, negative = inhibition” value does the source give for `COc1cc2c(C(=O)N3CCN(c4cccc(Cl)c4)CC3)cn(CC(C)C)c(=O)c2cc1OC` here?
Answer: -1.58% (inactive)

Question: Which “activity change, negative = inhibition” value does the source give for `O=C1c2ccccc2C(=O)N1CCCCn1c(=O)oc2ccccc21` here?
Answer: 0.299% (inactive)

Question: Which “activity change, negative = inhibition” value does the source give for `CC(C)CC(c1nnnn1CC1CCCO1)N1CCN(c2nc3ccccc3s2)CC1` (stereo not given) here?
Answer: -3.48% (inactive)

Question: For `Cc1ccc(S(=O)(=O)N2[C@@H](c3ccccc3F)C(C(=O)O)=CC[C@H]2c2ccc(Cl)c(Cl)c2)cc1`, which “activity change, negative = inhibition” value is on record?
Answer: 0.747% (inactive)

Question: Which Potency does the source give for `O=C(N/N=C/c1ccc(F)cc1)c1cc(-c2ccco2)nc2ccccc12` here?
Answer: 2.24 µM (active)

Question: Which “activity change, negative = inhibition” value does the source give for `COC(=O)[C@@]12CCCCN1[C@H](c1ccc(-c3ccc(Cl)c(Cl)c3)cc1)[C@H]1C(=O)N(C)C(=O)[C@H]12` here?
Answer: -3.03% (inactive)

Question: With `C#CCOCCOCCOCCNc1nc(N2CCN(C(=O)CCCCCCCCCCNC(=O)[C@@H](CCC(=O)O)n3cc(CCCCCN)nn3)CC2)nc(N2CCN(C(=O)CCCCCCCCCCNC(=O)[C@H]([C@@H](C)CC)n3cc(CCCCCN)nn3)CC2)n1` as the molecule, how does the Potency read?
Answer: 5.01 µM (active)

Question: Which “activity change, negative = inhibition” value does the source give for `Cc1ccc2[nH]c3c(c2c1)CN(C(=O)CN1CCSCC1)CC3` here?
Answer: 13.7% (inactive)

Question: With `Cn1c(C(=O)NCCN2CCOCC2)cc2c(=O)n(C)c3ccccc3c21` as the molecule, how does the “activity change, negative = inhibition” value read?
Answer: -0.0744% (inactive)

Question: For `CC(C)(C)C1C=C(Sc2ccccc2)C(=O)O1` (stereo not given), which “activity change, negative = inhibition” value is on record?
Answer: 2.04% (inactive)

Question: With `O=C(OCc1nc2ccccc2[n+]([O-])c1C(=O)c1ccccc1)c1cccs1` as the molecule, how does the “activity change, negative = inhibition” value read?
Answer: 1.84% (inactive)

Question: With `CC[C@]12c3[nH]c4cc(-c5ccco5)ccc4c3CCN1C(=O)[C@@H](CC(=O)NC/C=C(\C)CCC=C(C)C)C[C@@H]2C(=O)N1CCN(C(=O)C2CC2)CC1` as the molecule, how does the “activity change, negative = inhibition” value read?
Answer: 3.79% (inactive)

Question: Which “activity change, negative = inhibition” value does the source give for `CCOc1ccc2[nH]c(=O)c(CN(Cc3cccs3)Cc3nnnn3C(C)(C)CC)cc2c1` here?
Answer: -1.12% (inactive)

Question: For `O=C(CSc1nc2ccccc2s1)NCCCN1CCOCC1`, which “activity change, negative = inhibition” value is on record?
Answer: -0.586% (inactive)

Question: For `O=C(Nc1ccc(Oc2ccc(Cl)cc2)cc1)c1ncn[nH]1`, which “activity change, negative = inhibition” value is on record?
Answer: 4.42% (inactive)

Question: With `CC1=CC(C)(C)N(C(=O)c2ccccc2)c2ccccc21` as the molecule, how does the “activity change, negative = inhibition” value read?
Answer: 6.73% (inactive)

Question: For `CCOc1ccc(-c2ccc(/C=C3/C(=N)N4C(C)=CSC4=NC3=O)o2)c([N+](=O)[O-])c1`, which “activity change, negative = inhibition” value is on record?
Answer: -15.5% (inactive)

Question: With `O=C(NCc1ccccc1)C1CCC1` as the molecule, how does the “activity change, negative = inhibition” value read?
Answer: 1.5% (inactive)

Question: With `Cc1ccc(C)n1NC(=O)c1ccccc1O` as the molecule, how does the “activity change, negative = inhibition” value read?
Answer: -12.6% (inactive)

Question: With `O=C1CC(Nc2ccc(N3CCOCC3)cc2)C(=O)N1c1cccc(C(F)(F)F)c1` (stereo not given) as the molecule, how does the “activity change, negative = inhibition” value read?
Answer: 0.0866% (inactive)

Question: With `COC(=O)c1c(NC(=O)c2cccnc2)sc(C)c1C` as the molecule, how does the “activity change, negative = inhibition” value read?
Answer: 3% (inactive)

Question: With `CCc1nnc(NC(=O)CSc2nccn2-c2cccc(C)c2)s1` as the molecule, how does the “activity change, negative = inhibition” value read?
Answer: -0.253% (inactive)

Question: Which “activity change, negative = inhibition” value does the source give for `CSc1cccc(NC(=O)c2ccccc2N(C)S(C)(=O)=O)c1` here?
Answer: 3.92% (inactive)

Question: Which “activity change, negative = inhibition” value does the source give for `CC(=O)Nc1cc[n+](CC(=O)c2ccc(Cl)cc2)cc1` here?
Answer: -1.03% (inactive)

Question: Which “activity change, negative = inhibition” value does the source give for `Cc1ccccc1N=C1NC(=O)CS1` here?
Answer: 2.43% (inactive)

Question: For `Cc1ccc2c(c1)c1c3n2CCN(C(=O)Cn2c(-c4ccccc4)noc2=O)C3CCC1` (stereo not given), which “activity change, negative = inhibition” value is on record?
Answer: 0.405% (inactive)

Question: Which “activity change, negative = inhibition” value does the source give for `Cc1ccc(C(=O)c2coc3c2C(=O)C(=O)c2ccccc2-3)cc1` here?
Answer: 0.551% (inactive)

Question: For `C=CCSC1=N/C(=C\C=C\c2ccco2)C(=O)S1`, which Potency is on record?
Answer: 7.94 µM (active)

Question: With `NS(=O)(=O)c1ccc(NC(=O)CN2CCCCC2)cc1` as the molecule, how does the “activity change, negative = inhibition” value read?
Answer: 0.546% (inactive)

Reference: PubChem BioAssay AID493169 (National Center for Advancing Translational Sciences (NCATS), 2011)
